Assay results taken from the supplement of paper PMC9950053.
Structures can show the parent of a compound that is named as a salt.

System: Danio rerio larvae (5 dpf)
Test: 1-h baseline activity (% time moving, periods 1-6) minus DMSO control (percentage points); higher = more locomotor activity than DMSO larvae
Details: 10 µM; exposure time: 3 h pre-incubation + 3 h imaging
Method: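 Wild-type 5 dpf zebrafish larvae (n=48 per drug, 96-well plates, 28.5 °C) were exposed to Tocris FDA-approved library compounds at 10 µM (0.1% DMSO) for 3 h before and 3 h during imaging. Images were taken every 6 s during visual (moving coloured lines) and acoustic stimuli, and larvae were tracked with the DeepLabCut-based Z-LaP Tracker. Each behavioural measure is the treated-group mean minus the DMSO vehicle control mean (n=844), in percentage points. This mapping covers compounds with 4-character plate codes.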

SMILES	1-h baseline activity
CN1CC2c3ccccc3Oc3ccc(Cl)cc3C2C1 (stereo not given) [Asenapine maleate]	30.8
Nc1ccn([C@@H]2O[C@H](CO)[C@@H](O)C2(F)F)c(=O)n1 [Gemcitabine hydrochloride]	-7.23
CN(CCOc1ccc(CC2SC(=O)NC2=O)cc1)c1ccccn1 (stereo not given) [Rosiglitazone]	-1.36
C[C@H]1C[C@@H]2[C@H]([C@@H](O)C[C@@]3(C)[C@H]2CC[C@]3(O)C(=O)CO)[C@@]2(C)C=CC(=O)C=C12 [Methylprednisolone]	-0.716
CC(C)C(=O)Nc1ccc([N+](=O)[O-])c(C(F)(F)F)c1 [Flutamide]	-9.78
Nc1cccc2c1CN(C1CCC(=O)NC1=O)C2=O (stereo not given) [Lenalidomide]	-7.06
CCOC(=O)[C@H](CCc1ccccc1)N[C@H]1CCc2ccccc2N(CC(=O)O)C1=O [Benazepril hydrochloride]	0.149
Nc1nc(Cl)nc2c1ncn2[C@@H]1O[C@H](CO)[C@@H](O)[C@@H]1F [Clofarabine]	-5.31
Nc1nc(NC2CC2)c2ncn([C@H]3C=C[C@@H](CO)C3)c2n1 [Abacavir hemisulfate]	6.96
CC(=O)Oc1ccccc1C(=O)O [Aspirin]	-0.776
COc1ccc([C@@H]2Sc3ccccc3N(CCN(C)C)C(=O)[C@@H]2OC(C)=O)cc1 [Diltiazem hydrochloride]	-4.8
CCCCc1nc(Cl)c(CO)n1Cc1ccc(-c2ccccc2-c2nnn[nH]2)cc1 [Losartan potassium]	10.3
CN1CCC[C@@H]1Cc1c[nH]c2ccc(CCS(=O)(=O)c3ccccc3)cc12 [Eletriptan hydrobromide]	2.42
CCCCCCCCc1ccc(CCC(N)(CO)CO)cc1	-21.1
COc1ccc(Cl)cc1C(=O)NCCc1ccc(S(=O)(=O)NC(=O)NC2CCCCC2)cc1 [Glibenclamide]	-0.0251
COc1cccc2c1C(=O)c1c(O)c3c(c(O)c1C2=O)C[C@@](O)(C(=O)CO)C[C@@H]3O[C@H]1C[C@H](N)[C@H](O)[C@H](C)O1 [Doxorubicin hydrochloride]	-7.23
CN1CCC[C@@H]1CCO[C@](C)(c1ccccc1)c1ccc(Cl)cc1 [Clemastine fumarate]	1.06
OCCOCCN1CCN(C2=Nc3ccccc3Sc3ccccc32)CC1 [Quetiapine hemifumarate]	9.62
Cc1ccc(N(CC2=NCCN2)c2cccc(O)c2)cc1 [Phentolamine Mesylate]	7.71
CCN(Cc1ccncc1)C(=O)C(CO)c1ccccc1 (stereo not given) [Tropicamide]	-5.81

SMILES	1-h baseline activity
CC(=O)NC[C@H]1CN(c2ccc(N3CCOCC3)c(F)c2)C(=O)O1 [Linezolid]	3.05
Cc1ccc(NC(=O)c2ccc(CN3CCN(C)CC3)cc2)cc1Nc1nccc(-c2cccnc2)n1 [Imatinib mesylate]	-13.5
CC(CCc1ccc(O)cc1)NCCc1ccc(O)c(O)c1 (stereo not given) [Dobutamine hydrochloride]	-2.47
CCCc1nc2c(C)cc(-c3nc4ccccc4n3C)cc2n1Cc1ccc(-c2ccccc2C(=O)O)cc1 [Telmisartan]	-7.8
C/C(O)=C(\C#N)C(=O)Nc1ccc(C(F)(F)F)cc1 [Teriflunomide]	-8.94
NS(=O)(=O)Cc1noc2ccccc12 [Zonisamide]	2.49
NC(=O)c1ncn([C@@H]2O[C@H](CO)[C@@H](O)[C@H]2O)n1 [Ribavirin]	1.15
CCc1c2c(nc3ccc(OC(=O)N4CCC(N5CCCCC5)CC4)cc13)-c1cc3c(c(=O)n1C2)COC(=O)[C@]3(O)CC	-6.2
CC1(C)O[C@@H]2[C@@H](CO[C@@]3(COS(N)(=O)=O)OC(C)(C)O[C@@H]23)O1 [Topiramate]	9.54
N#Cc1ccc(C(c2ccc(C#N)cc2)n2cncn2)cc1 [Letrozole]	-4.77
Cc1ccc(O)c([C@H](CCN(C(C)C)C(C)C)c2ccccc2)c1 [Tolterodine L-tartrate]	0.455
O=C(c1ccc(OCCN2CCCCC2)cc1)c1c(-c2ccc(O)cc2)sc2cc(O)ccc12 [Raloxifene hydrochloride]	-7.31
Nc1ncn([C@@H]2O[C@H](CO)[C@@H](O)[C@H]2O)c(=O)n1 [5-Azacytidine]	2.7
CC(c1cc2ccccc2s1)N(O)C(N)=O (stereo not given) [Zileuton]	-1.65
C[C@@H](O[C@H]1OCCN(Cc2n[nH]c(=O)[nH]2)[C@H]1c1ccc(F)cc1)c1cc(C(F)(F)F)cc(C(F)(F)F)c1 [Aprepitant]	-8.77
CC1=Nc2ccc(Cl)cc2S(=O)(=O)N1 [Diazoxide]	7.2
CC(C)Nc1cccnc1N1CCN(C(=O)c2cc3cc(NS(C)(=O)=O)ccc3[nH]2)CC1 [Delavirdine mesylate]	-4.01
CN(C)CC/C=C1/c2ccccc2COc2ccc(CC(=O)O)cc21 [Olopatadine hydrochloride]	-0.564
CCc1ccc(CCOc2ccc(CC3SC(=O)NC3=O)cc2)nc1 (stereo not given) [Pioglitazone hydrochloride]	-7.48
CCC(C)(C)C(=O)O[C@H]1C[C@@H](C)C=C2C=C[C@H](C)[C@H](CC[C@@H]3C[C@@H](O)CC(=O)O3)[C@H]21 [Simvastatin]	6.15
